We go through 14 compounds from PubChem BioAssay (NCI).

This is part of a sample that, as a whole, favours compounds with a hit. Of some 83,000 tested, about 20% had one in any assay.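 How to read the values: 0–100, growth inhibition (40 = 60% inhibited); 0, no net growth; -100 to 0, cell death (-40 = 40% of starting cells died; -100 = all dead).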 A number with no mark means an inactive call. Active and inactive are the calls of the source. Rule for the calls: active = growth percent below 10; inactive = the rest.

Some test systems named below: SR leukemia; RPMI-8226 leukemia; OVCAR-8 ovarian; OVCAR-5 ovarian; OVCAR-4 ovarian; SK-OV-3 ovarian; IGROV1 ovarian; OVCAR-3 ovarian; HS 578T breast; NCI/ADR-RES ovarian.
What all share (experiment): NCI-60 one-dose screen, 48 h (100 = growth as untreated, 0 = no growth, -100 = all killed)
Holding throughout (settings): 10 µM unless noted

Consider `CN(C)c1nc2c(N)ncnc2n1C1OC(CO)C(O)C1O` (stereo not given), for which the growth in the test with SR leukemia was 99%; with RPMI-8226 leukemia, 92.1%; with OVCAR-8 ovarian, 107%; in the test with OVCAR-5 ovarian, 97.6%; in the test on OVCAR-4 ovarian, 123%; with SK-OV-3 ovarian, 116%. In addition, the growth was 111% in the test with IGROV1 ovarian, 108% with OVCAR-3 ovarian, 106% in the test on HS 578T breast and 114% in the test on NCI/ADR-RES ovarian.
As to `CCOc1cc2c(Cl)ncnc2c(OCC)c1OCC`, the growth in the test with SR leukemia was 4.52% (active); in the test with RPMI-8226 leukemia it was 15.5%; in the test with OVCAR-8 ovarian it was 99.6%; with OVCAR-5 ovarian it was 96.7%; in the test on OVCAR-4 ovarian, 94.9%; in the test on SK-OV-3 ovarian, 108%. Besides, the growth in the test on IGROV1 ovarian was -65.2% (active); in the test with OVCAR-3 ovarian, 3.36% (active); in the test on HS 578T breast it was 94.7%; in the test on NCI/ADR-RES ovarian, 92.5%.
Consider `CC(C)(C)n1cc(-c2ccnc(NCCCNS(=O)(=O)c3ccc(C(F)(F)F)cc3)c2)c(-c2cccc(O)c2)n1`, for which the growth is -7.63% (active) with SR leukemia; -9.47% (active) in the test on RPMI-8226 leukemia; 28% in the test on OVCAR-8 ovarian; 36.1% with OVCAR-5 ovarian; 41.7% in the test with OVCAR-4 ovarian; 70.1% in the test on SK-OV-3 ovarian. Moreover, the growth in the test with IGROV1 ovarian is 31.3%; with OVCAR-3 ovarian, 42.5%; in the test with HS 578T breast, 23.5%; in the test with NCI/ADR-RES ovarian it was 34.6%.
As to `COc1cc([N+](=O)[O-])c2ncccc2c1O`, the growth with SR leukemia was 107%; with RPMI-8226 leukemia, 75.6%; with OVCAR-8 ovarian, 78.5%; in the test on OVCAR-5 ovarian, 76.4%; in the test on OVCAR-4 ovarian, 104%; in the test on SK-OV-3 ovarian, 37%. Also, the growth in the test on IGROV1 ovarian was 51.8%; with OVCAR-3 ovarian it was 83.1%; in the test on HS 578T breast, -3.86% (active); in the test on NCI/ADR-RES ovarian, 91.1%.
For `Cc1nn(-c2ccc([N+](=O)[O-])cc2)c2ncnc(NCCc3ccccc3)c12`, the growth was 62.3% with SR leukemia; 96.9% with RPMI-8226 leukemia; 98.4% in the test on OVCAR-8 ovarian; 101% in the test on OVCAR-5 ovarian; 109% in the test with OVCAR-4 ovarian; 101% with SK-OV-3 ovarian. The growth with IGROV1 ovarian is 99.2%; with OVCAR-3 ovarian, 112%; in the test with HS 578T breast it was 101%; in the test with NCI/ADR-RES ovarian, 102%.
Regarding `COc1ccc(C(=O)N2NC(=O)/C(=C/c3ccccc3F)N=C2c2ccccc2)cc1`, the growth in the test on SR leukemia was 104%; in the test on RPMI-8226 leukemia it was 119%; in the test on OVCAR-8 ovarian, 101%; in the test with OVCAR-5 ovarian, 108%; in the test with OVCAR-4 ovarian, 106%; in the test on SK-OV-3 ovarian, 112%. For the same compound, the growth was 107% with IGROV1 ovarian, 114% with OVCAR-3 ovarian, 110% in the test with HS 578T breast and 105% in the test with NCI/ADR-RES ovarian.
For the compound `Cc1cc(C2=NNC(=O)Cc3cc4c(cc32)OCCO4)cc(C)c1N`, the growth was 27.5% in the test on SR leukemia; 52.8% in the test on RPMI-8226 leukemia; 54.8% in the test on OVCAR-8 ovarian; 75.8% in the test on OVCAR-5 ovarian; 56.8% in the test with OVCAR-4 ovarian; 20.2% in the test on SK-OV-3 ovarian. Besides, the growth was 44.7% in the test with IGROV1 ovarian, -28.5% (active) with OVCAR-3 ovarian, 24.9% in the test with HS 578T breast and -4.6% (active) with NCI/ADR-RES ovarian.
For the compound `CCOC(=O)C1CCNC(=O)C1=O` (stereo not given), the growth in the test on SR leukemia was 88.9%; with RPMI-8226 leukemia it was 96.8%; in the test on OVCAR-8 ovarian it was 110%; with OVCAR-5 ovarian it was 104%; with OVCAR-4 ovarian, 119%; with SK-OV-3 ovarian, 117%. Also, the growth is 130% in the test on IGROV1 ovarian, 122% with OVCAR-3 ovarian, 119% in the test with HS 578T breast and 105% in the test with NCI/ADR-RES ovarian.
Take `NC1=NC(SCc2ccccc2CCl)c2ncn(Cc3ccccc3CCl)c2N1` (stereo not given): the growth in the test on SR leukemia was 9.1% (active); in the test with RPMI-8226 leukemia, 76.7%; in the test on OVCAR-8 ovarian, 22.8%; in the test with OVCAR-5 ovarian, 110%; in the test on OVCAR-4 ovarian it was 42.9%; in the test with SK-OV-3 ovarian it was 89.7%. The growth with IGROV1 ovarian is -26.3% (active); with OVCAR-3 ovarian it was 2.22% (active); in the test on HS 578T breast, 33.8%; in the test with NCI/ADR-RES ovarian it was 69%.
In the case of `COc1ccc(-c2nc(-c3nc4cc(C)c(C)cc4[nH]3)cc3c2[nH]c2ccccc23)cc1`, the growth in the test with SR leukemia is -43.7% (active); in the test on RPMI-8226 leukemia, -26.3% (active); in the test on OVCAR-8 ovarian it was 36.9%; with OVCAR-5 ovarian it was 77.6%; in the test on OVCAR-4 ovarian, 60.6%; with SK-OV-3 ovarian it was 109%. The growth in the test with IGROV1 ovarian was 66.9%; with OVCAR-3 ovarian, -4% (active); with HS 578T breast, 56.9%; in the test with NCI/ADR-RES ovarian, 41.7%.
Take `NC1=NN(O)C2=CC([N+](=O)[O-])C=CC2=N1` (stereo not given): the growth with SR leukemia is 94.8%; with RPMI-8226 leukemia, 99.2%; with OVCAR-8 ovarian, 99.4%; with OVCAR-5 ovarian, 118%; in the test with OVCAR-4 ovarian, 108%; with SK-OV-3 ovarian, 100%. Moreover, the growth with IGROV1 ovarian is 120%; with OVCAR-3 ovarian, 99.8%; in the test on HS 578T breast, 98.8%; in the test on NCI/ADR-RES ovarian, 93.4%.
Regarding `OB(O)c1cccc(-c2nc3ccc4[nH]ncc4c3c3c2CCCC3)c1F`, the growth is 48.7% in the test with SR leukemia; 50.7% with RPMI-8226 leukemia; 52.8% in the test on OVCAR-8 ovarian; 75.1% with OVCAR-5 ovarian; 76.4% with OVCAR-4 ovarian; -10.7% (active) with SK-OV-3 ovarian. Moreover, the growth in the test with IGROV1 ovarian is 41.1%; with OVCAR-3 ovarian it was 62.5%; in the test on HS 578T breast, 24.9%; with NCI/ADR-RES ovarian, 53.7%.
Take `COc1cc2c(=O)n(C3CCCCCC3)c3c4cc[nH]c4ncc3c2cc1OC`: the growth in the test with SR leukemia was 16.3%; with RPMI-8226 leukemia it was 66.4%; in the test on OVCAR-8 ovarian it was 83.4%; with OVCAR-5 ovarian, 76.2%; in the test on OVCAR-4 ovarian it was 93.4%; in the test on SK-OV-3 ovarian it was 82.3%. Moreover, the growth with IGROV1 ovarian was 57.3%; in the test with OVCAR-3 ovarian it was 89.1%; with HS 578T breast it was 42.4%; in the test with NCI/ADR-RES ovarian it was 89.1%.
Regarding `O=[N+]([O-])c1ccc(OCCCOc2ccccc2)cc1`, the growth in the test with SR leukemia was 92.3%; in the test with RPMI-8226 leukemia, 97.7%; with OVCAR-8 ovarian it was 105%; in the test with OVCAR-5 ovarian, 107%; with OVCAR-4 ovarian it was 100%; with SK-OV-3 ovarian it was 105%. Further, the growth in the test with IGROV1 ovarian is 94.5%; in the test on OVCAR-3 ovarian, 99.3%; in the test on HS 578T breast, 108%; in the test with NCI/ADR-RES ovarian, 99.8%.
